# Compounds without any hit were thinned out: in the full panel of roughly 83,000, 20% have a hit.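 Activity criterion: percent growth below 10, measured after cells in 96-well plates were exposed to a single compound concentration for 48 hours.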 Active and inactive are the calls of the source.
# System: ACHN renal
# Assay: NCI-60 one-dose screen, 48 h (100 = growth as untreated, 0 = no growth, -100 = all killed)
# Settings: 10 µM
row,SMILES,growth
1,Cc1ccc(C(=O)N/C(=C2/OCCN2C)[P+](c2ccccc2)(c2ccccc2)c2ccccc2)cc1,114% (inactive)
2,CN(C)c1ccc(/C=C/c2nc3ccccc3c(=O)n2CC(=O)Nc2ccc(Cl)cc2)cc1,43.3% (inactive)
3,Cc1ccc(CNC(=O)Cc2ccc3c(c2)CN(C2CCC(=O)NC2=O)C3=O)cc1 (configuration not stated),30.5% (inactive)
4,Cc1ccn2c(C(=O)c3ccccc3)cc(-c3cc(-c4ccc(N(C)C)cc4)c(C#N)c(N)n3)c2c1,31.2% (inactive)
5,CCOP(=O)(OCC)O[C@H]1CCC(=O)[C@@H]2[C@H]1[C@H]1C[C@@H]3[C@@]4(C)CCCC(C)(C(=O)OC)[C@@H]4CC[C@@]23C=C1C(C)C (some centres not stated),65.2% (inactive)
6,C#CCNC(=O)CCC(=O)OC[C@]12CC[C@@H](C(=C)C)[C@@H]1C1CC[C@@H]3[C@@]4(C)CCCNC(C)(C)[C@@H]4CC[C@@]3(C)[C@]1(C)CC2 (some centres not stated),26.6% (inactive)
7,C/C(=N\N=C\c1ccc(N(C)C)cc1)c1ccc2c(c1)Nc1ccccc1S2,50.8% (inactive)
8,O=C(Nc1ccc(Cl)c([N+](=O)[O-])c1)Nc1ccc(Cl)c([N+](=O)[O-])c1,4.21% (active)
9,COc1ccc(CN2[C@H](C(=O)NCc3ccc(C(=O)NO)cc3)Cc3c([nH]c4ccccc34)[C@H]2C2CC2)cc1,76.4% (inactive)
10,O=C(NO)c1ccc(CNC(=O)[C@H]2Cc3c([nH]c4ccccc34)[C@H](c3ccc(Cl)cc3)N2)cc1,28.6% (inactive)
11,O=C(Cn1nc(-c2ccccc2)ccc1=O)NN1C(=O)c2ccccc2C1=O,99% (inactive)
12,OCc1[nH]nc2cc(Nc3ncc4ccc(Br)c(OC5CCC(O)CC5)c4n3)ccc12 (configuration not stated),0.365% (active)
13,COc1cc2c3c(n(CCCNCCO)c(=O)c2cc1OC)-c1nc2c(cc1C3=O)OCO2,2.56% (active)
14,COc1ccc(CN2[C@H](C(=O)NCCCCCCC(=O)NO)Cc3c([nH]c4ccccc34)[C@H]2C2CC2)cc1,0.712% (active)
15,COc1ccc(C2N(c3ccc(Br)cc3)N=C(C(C)=O)N2[C@H]2[C@H](OC(C)=O)O[C@H](COC(C)=O)[C@@H](OC(C)=O)[C@@H]2OC(C)=O)cc1 (some centres not stated),61.1% (inactive)
16,CN1C(=O)N(C)C2SC(N/N=C/c3cccs3)=NC21 (configuration not stated),38.8% (inactive)
17,Cc1cc(C)nc(/N=C(\N)Nc2ccc(S(=O)(=O)Nc3nc(C)cc(C)n3)cc2)n1,115% (inactive)
18,O=C(Cc1ccc2c(c1)CN(C1CCC(=O)NC1=O)C2=O)NCCc1ccccc1 (configuration not stated),48.9% (inactive)
19,CCNCCCn1c2c(c3cc(OC)c(OC)cc3c1=O)C(=O)c1cc3c(nc1-2)OCO3,2.02% (active)

row,SMILES,growth
1,O=C(CNc1nc(-c2ccccc2)cs1)Nc1ccc(Cl)cc1[N+](=O)[O-],-60.6% (active)
2,Cc1ccc2nc(-c3ccc(-c4nnc(SCC(=O)Nc5ccc(Cl)cc5)o4)cc3)[nH]c2c1,7.34% (active)
3,Cc1ccc(C(=O)NNC(=O)CSc2nc3ccccc3c(=O)[nH]2)cc1,107% (inactive)
4,CN(C)CCNC(=O)OCCCCOc1cc(O)c2c(=O)cc(-c3ccccc3)oc2c1,-97.5% (active)
5,CCCCSc1nc(Nc2ccc(/C(C)=N/NC(N)=S)cc2)c(C#N)c(-c2ccccc2)n1,14.3% (inactive)
6,O=c1[nH]c2ccccc2cc1CSc1ccc(Nc2nccc(-c3ccc4c(c3)OCO4)n2)cc1,94.7% (inactive)
7,COc1cc2oc(-c3cccc(C(=O)Nc4ccc(Cl)cc4)c3)cc(=O)c2c(OCCNC(=O)CNC(=O)OC(C)(C)C)c1OC,61.3% (inactive)
8,Cc1ccc2nc(-c3ccc(-c4nnc(SCC(=O)Nc5ccc(Br)cc5)o4)cc3)[nH]c2c1,67.8% (inactive)
9,COc1ccc(CN2[C@@H](C(=O)NCc3ccc(C(=O)NO)cc3)Cc3c([nH]c4ccccc34)[C@@H]2C)cc1,36% (inactive)
10,O=C(CNc1nc(-c2ccccc2)cs1)Nc1cccc(Cl)c1,28.3% (inactive)
11,NS(=O)(=O)c1ccc(NC(=O)CSc2ccc(-c3ccc(Cl)cc3)nn2)c(Br)c1,24.7% (inactive)
12,Clc1ccc2c(N/N=C/c3c[nH]c4ccc(Br)cc34)ccnc2c1,-90.8% (active)
13,Cc1ccc(-c2ccc(SCC(=O)Nc3ccc(S(N)(=O)=O)cc3Br)nn2)cc1,11.7% (inactive)
14,CC(=O)Nc1ccc(-c2cn(-c3cccc(C(=O)Nc4cccc(OC(F)(F)F)c4)c3)nn2)cn1,101% (inactive)
15,CCOC(=O)N/C(=C1/OCCN1C)[P+](c1ccccc1)(c1ccccc1)c1ccccc1,107% (inactive)
16,O=C(NO)c1ccc(CNc2nc(-c3ccccc3)c3ccccc3n2)cc1,-74.2% (active)
17,Cc1cc(C)nc(NS(=O)(=O)c2ccc(N/C(N)=N/c3nccc(-c4cccs4)n3)cc2)n1,94.8% (inactive)
18,COc1cnc2c(c1)C(=O)c1c-2n(CCCNCCO)c(=O)c2cc(OC)c(OC)cc12,3.42% (active)

# From PubChem BioAssay (NCI)
